# The supplement of paper PMC9135407
# Values joined by “and” are separate entries in the source; they are usually repeats but may differ in a detail not shown here. Identical values can stand only once. Counter-ions that a name gives are not always drawn. Out of some 5,800 compounds screened, about 620 (11%) showed activity. What follows is part of a selection rich in actives, with near analogues and random picks from the rest. Values without a mark were called inactive.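 How the source made its calls: active = score above a cut-off or among the top three wells of a plate; in these data no inactive exceeds 0.85.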
# System: primary human hepatic stellate cells (donor 1)
# Assay: scaled lipid accumulation score (0 = DMSO-like, 1 = nortriptyline-like); higher = stronger HSC inactivation (lipid re-accumulation), active = hit call of the paper
# Details: 48 h
# Procedure: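 Primary lipid accumulation screen in primary human hepatic stellate cell myofibroblasts (donor 1, passage 8) in 384-well plates. 100 nL of library compound was pin-transferred into 30 µL medium in duplicate, and cells were treated for 48 h. The 'Scaled' score combines distance from plate baseline, toxicity and reproducibility penalties, and is normalised to nortriptyline (positive) and DMSO (negative) controls on each plate. A hit is defined as scaled >0.85 or among the top 3 wells per plate.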
# [1] = library stock concentration: 1 mM
# [2] = library stock concentration: 10 mM
# [3] = library stock concentration: 3.33 mM
# [4] = library stock concentration: 6.9 mM
structure (smiles),measurement,setting,value
COc1cc2c(cc1O)[C@@H]1Cc3ccc(OC)c(O)c3CN1CC2 [Scoulerine],scaled lipid accumulation score,,0.07
"COc1ccc(CC2c3cc(OC)c(OC)cc3CCN2C)cc1OC (racemic) [Laudanosine (R,S)]",scaled lipid accumulation score,,≤ 0
C/C1=C/C(=O)O[C@@H]2C[C@@H](CC[C@H](C)/C=C\CC1)O[C@@](O)([C@@H]1CSC(=O)N1)C2 [Latrunculin B],scaled lipid accumulation score,library stock concentration: 12.6 mM,0.632
CCCCC/C=C\C/C=C\C/C=C\C/C=C\CCCC(=O)N[C@@H](C)CO [S-1 Methanandamide],scaled lipid accumulation score,[1],≤ 0
CN1C2CC(=O)CC1C(O)C2 (stereo unspecified) [6-Hydroxytropinone],scaled lipid accumulation score,,≤ 0
CN1[C@@H](C[C@@H](O)c2ccccc2)CCC[C@H]1C[C@H](O)c1ccccc1 [Lobelanidine hydrochloride],scaled lipid accumulation score,,0.194
O=C(O)C1=CCCN(CCOC(c2ccc(C(F)(F)F)cc2)c2ccc(C(F)(F)F)cc2)C1 [CI 966 hydrochloride],scaled lipid accumulation score,[2],≤ -0.006
CC1=C(O)C(=O)C=C2C1=CC=C1[C@@]2(C)CC[C@@]2(C)[C@@H]3C[C@](C)(C(=O)O)CC[C@]3(C)CC[C@]12C [Celastrol] [listing 1 of 2 here],scaled lipid accumulation score,[1],1.34 (active)
O=C1C=C2C(C(C)=C1O)=CC=C3[C@]2(CCC4([C@@H]5C[C@@](CC[C@@]5(CC[C@]34C)C)([C@@](O)=O)C)C)C (stereo partly specified) [Celastrol],scaled lipid accumulation score,library stock concentration: 2 mM,1.14 (active)
same,scaled lipid accumulation score,[2],1.14 (active)
CC1=C(O)C(=O)C=C2C1=CC=C1[C@@]2(C)CC[C@@]2(C)[C@@H]3C[C@](C)(C(=O)O)CC[C@]3(C)CC[C@]12C [Celastrol] [listing 2 of 2 here],scaled lipid accumulation score,library stock concentration: 80 uM,0.019
same,scaled lipid accumulation score,library stock concentration: 400 uM,0.093
same,scaled lipid accumulation score,[2],0.392
CN1CCN(C(=O)O[C@H]2c3nccnc3C(=O)N2c2ccc(Cl)cn2)CC1 [Eszopiclone],scaled lipid accumulation score,[2],≤ 0
CN1CCN(C(=O)O[C@H]2c3nccnc3C(=O)N2c2ccc(Cl)cn2)CC1,scaled lipid accumulation score,[2],0.134
C#CCN[C@H](C)Cc1ccccc1 [R-(-)-Desmethyldeprenyl hydrochloride],scaled lipid accumulation score,[2],≤ 0
CC[C@@H]1C=CC=CC[C@H](C)[C@@H](O)[C@@H](C)C(=O)[C@H](C)[C@@H](O)[C@H](C)C(=O)[C@H](C)[C@@H](O)[C@H](C)C=CC(=O)O[C@H]2[C@@H](C)[C@@H](CC1)O[C@@]1(CC[C@@H](C)[C@@H](C[C@H](C)O)O1)[C@@H]2C,scaled lipid accumulation score,[2],≤ 0
CN1[C@@H]2CC[C@H]1C[C@@H](OC(=O)C(CO)c1ccccc1)C2 (stereo partly specified) [Atropine sulfate monohydrate],scaled lipid accumulation score,,0.118
CN1[C@@H]2CC[C@H]1C[C@@H](OC(=O)C(CO)c1ccccc1)C2 (stereo partly specified) [Atropine],scaled lipid accumulation score,[3],≤ 0
same,scaled lipid accumulation score,[2],≤ 0
CN1[C@@H]2CC[C@H]1CC(OC(=O)N1Cc3ccccc3NC1=O)C2 (stereo partly specified) [DAU 5884 hydrochloride],scaled lipid accumulation score,[2],≤ -0.001
CN1[C@@H]2CC[C@H]1C[C@@H](OC(=O)[C@H](CO)c1ccccc1)C2 [L-Hyoscyamine],scaled lipid accumulation score,[2],≤ -0.07
CN1[C@@H]2CC[C@H]1C[C@@H](OC(=O)[C@H](CO)c1ccccc1)C2 [Hyoscyamine (L)],scaled lipid accumulation score,,≤ 0
CCC(Oc1ccc(Cl)cc1)C(=O)OC1CC2CCC(C1)N2C.O=C(O)/C=C\C(=O)O (stereo unspecified) [SM-21 maleate],scaled lipid accumulation score,[2],0.886 (active)
COc1ccc(C(=O)OC2C[C@H]3CC[C@@H](C2)N3C)cc1OC (stereo partly specified) [Convolamine hydrochloride],scaled lipid accumulation score,,0.027
CN1[C@@H]2CC[C@H]1C[C@@H](OC(=O)[C@H](CO)c1ccccc1)C2 [Hyoscyamine],scaled lipid accumulation score,[3],≤ 0
same,scaled lipid accumulation score,[4],≤ -0.001
same,scaled lipid accumulation score,[2],≤ 0 and 0.017
CN1[C@@H]2CC[C@H]1C[C@@H](OC(=O)C(CO)c1ccccc1)C2 (stereo partly specified) [Atropine sulfate],scaled lipid accumulation score,library stock concentration: 5.2 mM,0.019
same,scaled lipid accumulation score,[4],0.018
same,scaled lipid accumulation score,[2],0.196 and ≤ 0
CN1[C@@H]2CC[C@H]1C[C@@H](OC(=O)C(CO)c1ccccc1)C2 (stereo partly specified),scaled lipid accumulation score,[2],≤ 0
CC(C(=O)OC1CC2CCC(C1)N2C)c1ccc(Br)cc1.O=C(O)/C=C\C(=O)O (stereo unspecified) [PG-9 maleate],scaled lipid accumulation score,[2],0.958 (active)
CNCC(O)c1ccc(O)c(OC)c1 (stereo not drawn) [Metanephrine hydrochloride DL],scaled lipid accumulation score,,0.001
"CCCCCC1OC1C/C=C\CCCCCCCC(=O)O (stereo unspecified) [Leukotoxin B (12,13-EODE)]",scaled lipid accumulation score,library stock concentration: 100 uM,≤ -0.021
CCCCCC[C@H]1C(=O)O[C@H](C)[C@H](NC(=O)c2cccc(NC=O)c2O)C(=O)O[C@@H](C)[C@@H]1OC(=O)CC(C)C [Antimycin A],scaled lipid accumulation score,,0.274
